Common to all, as to assay: DAPPL (digital affinity profiling via proximity ligation, sequencing); 10 mM Tris-HCl pH 7.5, 50 mM NaCl, 1 mM DTT, 4% glycerol, room temperature, 30 min; GST-TFs on glutathione beads, 16-mer random dsDNA library, 0.1% formaldehyde crosslink after washing; high values mean tight binding
Common to all, as to details: protein: recombinant; tags: N-terminal GST; dsDNA, one strand shown

The target of one test is T1, FLI1 (Homo sapiens, UniProt Q01543 1-452).
T1 sequence: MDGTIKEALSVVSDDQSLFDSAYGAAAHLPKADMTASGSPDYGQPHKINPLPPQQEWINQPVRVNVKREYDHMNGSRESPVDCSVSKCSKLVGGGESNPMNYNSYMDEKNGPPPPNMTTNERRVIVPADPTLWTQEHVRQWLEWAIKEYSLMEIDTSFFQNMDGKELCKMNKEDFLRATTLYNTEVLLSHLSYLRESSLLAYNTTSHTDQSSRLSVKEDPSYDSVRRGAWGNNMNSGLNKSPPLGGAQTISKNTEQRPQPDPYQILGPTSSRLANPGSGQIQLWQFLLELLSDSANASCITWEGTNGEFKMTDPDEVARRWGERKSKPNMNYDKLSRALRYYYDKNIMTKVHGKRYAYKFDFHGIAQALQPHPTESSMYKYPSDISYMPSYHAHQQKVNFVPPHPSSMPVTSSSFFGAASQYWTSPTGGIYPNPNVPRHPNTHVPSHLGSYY
The method in brief:
(§1)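 Binding signal is given per hexamer as its read frequency for a factor divided by its frequency in the tag-only sample. GST-fused human transcription factors were expressed in yeast, captured on glutathione beads, barcoded with DNA and pooled with that sample, then incubated with 200 nmole of a 16-mer random double-stranded DNA library in Tris/NaCl/DTT/glycerol buffer for 30 min at room temperature. The pools were then washed, crosslinked, proximity-ligated, amplified by PCR and sequenced on an Illumina NextSeq500.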

In a further test the target is T2, ELK1 (Homo sapiens, UniProt P19419 1-428).
T2 sequence: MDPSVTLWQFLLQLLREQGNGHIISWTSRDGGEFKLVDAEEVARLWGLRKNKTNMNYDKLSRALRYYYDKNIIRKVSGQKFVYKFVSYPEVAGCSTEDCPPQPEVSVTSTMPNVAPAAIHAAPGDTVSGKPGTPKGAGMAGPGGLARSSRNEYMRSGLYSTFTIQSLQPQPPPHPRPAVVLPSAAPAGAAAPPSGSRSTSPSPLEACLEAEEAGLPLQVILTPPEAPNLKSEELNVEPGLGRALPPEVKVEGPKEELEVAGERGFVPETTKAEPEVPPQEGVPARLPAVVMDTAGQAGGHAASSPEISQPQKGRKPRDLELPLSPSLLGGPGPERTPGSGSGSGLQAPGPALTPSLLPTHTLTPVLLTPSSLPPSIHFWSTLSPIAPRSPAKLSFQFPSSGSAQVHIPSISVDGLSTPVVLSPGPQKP
The method in brief: as §1

Another test has as its target T3, GABPA (Homo sapiens, UniProt Q06546 1-454).
T3 sequence: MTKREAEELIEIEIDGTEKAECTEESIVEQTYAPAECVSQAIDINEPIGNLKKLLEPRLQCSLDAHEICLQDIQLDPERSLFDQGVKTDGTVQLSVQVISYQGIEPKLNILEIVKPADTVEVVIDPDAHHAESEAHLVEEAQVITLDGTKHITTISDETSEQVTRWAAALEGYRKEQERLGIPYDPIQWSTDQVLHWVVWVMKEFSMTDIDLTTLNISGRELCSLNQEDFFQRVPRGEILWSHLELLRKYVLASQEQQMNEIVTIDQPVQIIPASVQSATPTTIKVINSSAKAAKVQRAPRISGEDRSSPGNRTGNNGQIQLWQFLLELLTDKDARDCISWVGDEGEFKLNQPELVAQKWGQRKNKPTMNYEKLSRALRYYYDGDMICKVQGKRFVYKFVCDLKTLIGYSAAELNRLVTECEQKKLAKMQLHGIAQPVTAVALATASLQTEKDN
The method in brief:
as §1

The target in the next test is T4, ERG (Homo sapiens, UniProt P11308 1-479).
T4 sequence: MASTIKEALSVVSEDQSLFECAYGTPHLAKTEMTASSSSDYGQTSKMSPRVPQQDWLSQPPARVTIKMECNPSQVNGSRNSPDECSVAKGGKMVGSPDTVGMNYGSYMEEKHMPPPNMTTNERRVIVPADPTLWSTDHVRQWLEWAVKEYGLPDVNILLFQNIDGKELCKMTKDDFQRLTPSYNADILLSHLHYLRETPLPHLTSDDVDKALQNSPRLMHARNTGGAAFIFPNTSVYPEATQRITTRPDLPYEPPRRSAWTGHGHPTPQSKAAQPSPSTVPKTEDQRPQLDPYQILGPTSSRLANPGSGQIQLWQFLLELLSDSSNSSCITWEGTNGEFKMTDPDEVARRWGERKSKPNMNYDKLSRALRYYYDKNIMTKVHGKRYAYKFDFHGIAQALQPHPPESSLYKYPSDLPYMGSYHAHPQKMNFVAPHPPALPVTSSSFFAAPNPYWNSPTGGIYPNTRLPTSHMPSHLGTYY
The procedure, abridged: as §1

The target of the next test is ELF1 (Homo sapiens, UniProt P32519 1-619). The procedure, abridged: as §1
Chain of ELF1 (P32519 whole entry): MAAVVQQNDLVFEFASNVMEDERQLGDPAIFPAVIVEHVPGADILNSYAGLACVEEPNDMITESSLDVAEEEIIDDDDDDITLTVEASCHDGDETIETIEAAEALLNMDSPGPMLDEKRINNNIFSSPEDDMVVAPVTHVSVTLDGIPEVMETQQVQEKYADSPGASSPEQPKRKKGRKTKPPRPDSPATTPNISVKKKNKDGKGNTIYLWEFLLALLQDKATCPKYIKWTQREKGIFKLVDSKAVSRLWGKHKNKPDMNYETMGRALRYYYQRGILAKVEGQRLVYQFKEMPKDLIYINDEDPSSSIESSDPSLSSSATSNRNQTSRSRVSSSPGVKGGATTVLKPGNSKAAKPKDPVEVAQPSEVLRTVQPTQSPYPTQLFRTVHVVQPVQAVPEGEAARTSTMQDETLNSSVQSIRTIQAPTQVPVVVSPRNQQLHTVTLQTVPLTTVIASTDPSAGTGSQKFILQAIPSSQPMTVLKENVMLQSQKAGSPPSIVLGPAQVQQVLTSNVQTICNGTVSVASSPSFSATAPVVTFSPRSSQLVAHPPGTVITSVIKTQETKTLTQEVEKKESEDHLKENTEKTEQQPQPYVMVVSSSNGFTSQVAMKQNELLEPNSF
The target of the next test is T5, EHF (Homo sapiens, UniProt Q9NZC4 1-300).
T5 sequence: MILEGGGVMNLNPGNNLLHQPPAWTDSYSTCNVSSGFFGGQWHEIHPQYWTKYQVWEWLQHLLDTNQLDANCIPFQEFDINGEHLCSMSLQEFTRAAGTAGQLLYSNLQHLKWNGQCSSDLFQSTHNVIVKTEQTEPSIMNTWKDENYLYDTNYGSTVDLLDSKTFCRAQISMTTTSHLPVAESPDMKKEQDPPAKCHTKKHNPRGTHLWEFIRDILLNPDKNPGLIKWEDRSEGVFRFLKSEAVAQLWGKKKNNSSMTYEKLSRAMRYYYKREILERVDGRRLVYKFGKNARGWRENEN
The method in brief:
as §1

The target in the next test is SPI1 (Homo sapiens, UniProt P17947 1-270). The method in brief: as §1
Another test addresses SPIB (Homo sapiens, UniProt Q01892 1-262). The method in brief:
as §1

The target in another test is T6, ELK3 (Homo sapiens, UniProt P41970 1-407).
T6 sequence: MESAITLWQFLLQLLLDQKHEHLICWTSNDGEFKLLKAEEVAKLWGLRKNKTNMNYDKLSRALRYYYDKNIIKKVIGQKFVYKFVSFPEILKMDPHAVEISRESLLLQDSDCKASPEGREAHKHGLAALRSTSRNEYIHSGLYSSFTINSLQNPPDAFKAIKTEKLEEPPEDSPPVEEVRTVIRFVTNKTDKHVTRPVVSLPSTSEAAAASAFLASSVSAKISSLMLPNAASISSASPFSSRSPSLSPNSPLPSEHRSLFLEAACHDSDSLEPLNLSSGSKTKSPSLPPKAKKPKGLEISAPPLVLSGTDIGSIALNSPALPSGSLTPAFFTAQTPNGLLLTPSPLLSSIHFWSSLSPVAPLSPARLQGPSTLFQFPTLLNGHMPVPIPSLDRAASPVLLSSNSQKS
The procedure, abridged:
as §1

Chain of SPIB (Q01892 whole entry): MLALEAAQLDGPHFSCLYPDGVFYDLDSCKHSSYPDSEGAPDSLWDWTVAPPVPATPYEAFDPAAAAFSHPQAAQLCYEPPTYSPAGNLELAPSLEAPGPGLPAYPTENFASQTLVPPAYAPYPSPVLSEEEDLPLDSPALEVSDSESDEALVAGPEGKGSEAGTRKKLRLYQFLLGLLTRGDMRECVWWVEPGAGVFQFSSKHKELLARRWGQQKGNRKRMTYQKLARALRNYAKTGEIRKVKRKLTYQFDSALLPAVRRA

Take GAAAAT: the binding signal was 1.16 fold enrichment (6-mer frequency, TF over GST control) with FLI1; 1.07 fold enrichment (6-mer frequency, TF over GST control) with ELK1; 1.16 fold enrichment (6-mer frequency, TF over GST control) with GABPA; 1.07 fold enrichment (6-mer frequency, TF over GST control) with ERG; 1.04 fold enrichment (6-mer frequency, TF over GST control) in the test with ELF1; 1.14 fold enrichment (6-mer frequency, TF over GST control) in the test with EHF. The binding signal with SPI1 is 1.14 fold enrichment (6-mer frequency, TF over GST control); with SPIB, 1.18 fold enrichment (6-mer frequency, TF over GST control); with ELK3, 1.04 fold enrichment (6-mer frequency, TF over GST control).
As to CTACAC, the binding signal with FLI1 was 1.3 fold enrichment (6-mer frequency, TF over GST control); with ELK1, 1.27 fold enrichment (6-mer frequency, TF over GST control); with GABPA, 1.34 fold enrichment (6-mer frequency, TF over GST control); with ERG, 1.34 fold enrichment (6-mer frequency, TF over GST control); with ELF1, 1.33 fold enrichment (6-mer frequency, TF over GST control); with EHF, 1.36 fold enrichment (6-mer frequency, TF over GST control). The binding signal is 1.21 fold enrichment (6-mer frequency, TF over GST control) with SPI1; 1.33 fold enrichment (6-mer frequency, TF over GST control) in the test with SPIB; 1.27 fold enrichment (6-mer frequency, TF over GST control) with ELK3.
Regarding TTCCAC, the binding signal with FLI1 was 1.39 fold enrichment (6-mer frequency, TF over GST control); in the test with ELK1 it was 1.28 fold enrichment (6-mer frequency, TF over GST control); with GABPA, 1.38 fold enrichment (6-mer frequency, TF over GST control); with ERG, 1.4 fold enrichment (6-mer frequency, TF over GST control); in the test with ELF1 it was 1.45 fold enrichment (6-mer frequency, TF over GST control); in the test with EHF it was 1.33 fold enrichment (6-mer frequency, TF over GST control). Also, the binding signal is 1.42 fold enrichment (6-mer frequency, TF over GST control) with SPI1; 1.35 fold enrichment (6-mer frequency, TF over GST control) in the test with SPIB; 1.5 fold enrichment (6-mer frequency, TF over GST control) with ELK3.
GACTCT: the binding signal was 1.3 fold enrichment (6-mer frequency, TF over GST control) with FLI1; 1.28 fold enrichment (6-mer frequency, TF over GST control) in the test with ELK1; 1.37 fold enrichment (6-mer frequency, TF over GST control) with GABPA; 1.34 fold enrichment (6-mer frequency, TF over GST control) in the test with ERG; 1.37 fold enrichment (6-mer frequency, TF over GST control) with ELF1; 1.27 fold enrichment (6-mer frequency, TF over GST control) in the test with EHF. The binding signal is 1.2 fold enrichment (6-mer frequency, TF over GST control) with SPI1; 1.37 fold enrichment (6-mer frequency, TF over GST control) with SPIB; 1.2 fold enrichment (6-mer frequency, TF over GST control) with ELK3.
For GCTATT, the binding signal with FLI1 is 1.33 fold enrichment (6-mer frequency, TF over GST control); with ELK1 it was 1.34 fold enrichment (6-mer frequency, TF over GST control); in the test with GABPA, 1.36 fold enrichment (6-mer frequency, TF over GST control); in the test with ERG it was 1.3 fold enrichment (6-mer frequency, TF over GST control); with ELF1 it was 1.26 fold enrichment (6-mer frequency, TF over GST control); in the test with EHF, 1.39 fold enrichment (6-mer frequency, TF over GST control). Besides, the binding signal was 1.3 fold enrichment (6-mer frequency, TF over GST control) with SPI1; 1.28 fold enrichment (6-mer frequency, TF over GST control) with SPIB; 1.39 fold enrichment (6-mer frequency, TF over GST control) in the test with ELK3.
In the case of CCCTAC, the binding signal with FLI1 was 1.5 fold enrichment (6-mer frequency, TF over GST control); with ELK1 it was 1.49 fold enrichment (6-mer frequency, TF over GST control); in the test with GABPA, 1.33 fold enrichment (6-mer frequency, TF over GST control); in the test with ERG it was 1.33 fold enrichment (6-mer frequency, TF over GST control); in the test with ELF1, 1.4 fold enrichment (6-mer frequency, TF over GST control); in the test with EHF, 1.33 fold enrichment (6-mer frequency, TF over GST control). For the same sequence, the binding signal is 1.36 fold enrichment (6-mer frequency, TF over GST control) with SPI1; 1.25 fold enrichment (6-mer frequency, TF over GST control) with SPIB; 1.65 fold enrichment (6-mer frequency, TF over GST control) in the test with ELK3.
For TCTCTT, the binding signal with FLI1 is 1.52 fold enrichment (6-mer frequency, TF over GST control); with ELK1, 1.34 fold enrichment (6-mer frequency, TF over GST control); with GABPA, 1.45 fold enrichment (6-mer frequency, TF over GST control); with ERG, 1.27 fold enrichment (6-mer frequency, TF over GST control); with ELF1 it was 1.47 fold enrichment (6-mer frequency, TF over GST control); with EHF it was 1.41 fold enrichment (6-mer frequency, TF over GST control). Moreover, the binding signal in the test with SPI1 was 1.32 fold enrichment (6-mer frequency, TF over GST control); with SPIB it was 1.38 fold enrichment (6-mer frequency, TF over GST control); in the test with ELK3 it was 1.31 fold enrichment (6-mer frequency, TF over GST control).
In the case of GATTAC, the binding signal was 1.16 fold enrichment (6-mer frequency, TF over GST control) with FLI1; 1.1 fold enrichment (6-mer frequency, TF over GST control) in the test with ELK1; 1.13 fold enrichment (6-mer frequency, TF over GST control) in the test with GABPA; 1.12 fold enrichment (6-mer frequency, TF over GST control) with ERG; 1.07 fold enrichment (6-mer frequency, TF over GST control) with ELF1; 1.12 fold enrichment (6-mer frequency, TF over GST control) with EHF. Also, the binding signal is 1.09 fold enrichment (6-mer frequency, TF over GST control) with SPI1; 1.15 fold enrichment (6-mer frequency, TF over GST control) in the test with SPIB; 1.18 fold enrichment (6-mer frequency, TF over GST control) in the test with ELK3.

These data come from paper PMC7862700, “An all-to-all approach to the identification of sequence-specific readers for epigenetic DNA modifications on cytosine”.
